Measured values as given in PubChem BioAssay AID720596 (The Scripps Research Institute Molecular Screening Center, 2013).
In all, about 370,000 compounds went through this assay and about 1,600 (0.43%) were called active. The sample holds actives, similar compounds and a random draw of the others, so the mix is not that of the screen. Rule as the data show it: active = inhibition above about 24%; inactive = the rest.

target: Major prion protein (Homo sapiens) (UniProt P04156); test: reduces human prion protein on the cell surface, primary screen, cell-based, TR-FRET (AID 720596); settings: cell surface PrPC, TR-FRET read-out; at 13.8 µM; stronger effect = higher value; also: 0% = median of the test wells and 100% = reference compound wells

Row | SMILES | inhibition
1 | COc1ccc(-c2c(C)cc3oc(=O)cc(-c4ccccc4)c3c2C)cc1C=O | 4.67% (inactive)
2 | COc1ccccc1NC(=O)COC(=O)CNC(=O)C1CCCCC1 | -3.12% (inactive)
3 | O=C(Nc1ccccn1)C1CCN(S(=O)(=O)c2ccc3c(c2)OCCO3)CC1 | -7.97% (inactive)
4 | C=CCN(c1ccccc1C(=O)NCC(=O)OCC)S(=O)(=O)c1ccc(C)cc1 | 5.82% (inactive)
5 | Cc1cccc(NC(=O)Cn2c(=O)n(Cc3ccccc3)c(=O)c3c(C)c(C)sc32)c1 | 4.63% (inactive)
6 | C=CCn1c(O)c(/C=N/N2CCOCC2)c(=O)[nH]c1=S | -4.21% (inactive)
7 | Cc1cc2cc(CNC(=O)c3ccc(S(=O)(=O)N4CCOCC4)cc3)ccc2[nH]1 | 27.4% (active)
8 | O=C(CCS(=O)(=O)c1ccccc1)Nc1ccc(Cl)c(Cl)c1 | 4.48% (inactive)
9 | CC1=CC2=NC(=O)CC(C)(C(=O)N(CC(=O)NC(C)(C)C)Cc3ccccc3)N2C=C1 (stereo not drawn) | -11.9% (inactive)
10 | COc1ccc(Cn2cc(COC(=O)N(C)Cc3ccccc3)nn2)cc1 | 6.15% (inactive)
11 | CCc1ccc(Oc2coc3cc(OC(=O)c4cc5ccccc5oc4=O)ccc3c2=O)cc1 | -6.51% (inactive)
12 | CN1/C(=C\C(=O)c2oc3ccccc3c2N)C(C)(C)c2ccccc21 | 51.8% (active)
13 | CCOC(=O)c1c(C)[nH]c(=S)c(C#N)c1-c1ccccc1 | 36.6% (active)
14 | COc1ccc(NC(=O)CN(C)C(=O)c2cc(C3CC3)nn2-c2ccccc2)cc1 | 10.2% (inactive)
15 | CC1(C)CC(=O)C2=C(C1)NCN(CCCN1CCOCC1)C2 | -0.29% (inactive)
16 | Oc1c(Cl)cc(Cl)c(Cl)c1Cc1c(O)c(Cl)cc(Cl)c1Cl | 28.9% (active)
17 | COc1ccc(C(=O)N2CCCCC2c2cc(C(=O)Nc3ccccc3)no2)cc1 (stereo not drawn) | 6.89% (inactive)
18 | Cc1oc(-c2ccccc2Cl)[n+]([O-])c1C | -0.12% (inactive)
19 | Cc1nc(CC(=O)NNS(=O)(=O)c2ccc(F)c(Cl)c2)cs1 | -3.65% (inactive)
20 | CN(C)S(=O)(=O)c1ccc(NC(=O)COC(=O)c2n[nH]c3ccccc23)cc1 | 0.47% (inactive)
21 | Cc1ccc(SC(CC(=O)c2ccc(C(C)(C)C)cc2)C(=O)O)cc1 (stereo not drawn) | -2% (inactive)

Row | SMILES | inhibition
22 | O=C(Nc1nc2ccc(Cl)cc2s1)c1cc(-c2ccc(Cl)cc2)nc2ccccc12 | 6.81% (inactive)
23 | COc1ccc(-c2cc(-c3nnc(SCc4ccc([N+](=O)[O-])cc4)n3N)[nH]n2)cc1 | 0.13% (inactive)
24 | CCSc1nc(C)c(CCOc2cccc(C)c2)c(=O)[nH]1 | 4.37% (inactive)
25 | Cc1ccc(S(=O)(=O)N(C)C)cc1NC(=O)c1ccc(-n2cncn2)c([N+](=O)[O-])c1 | -32.8% (inactive)
26 | C#CCSc1nnc(-c2sc3ccccc3c2Cl)o1 | 3.9% (inactive)
27 | CC(=O)Nc1ccc(S(=O)(=O)N2CCC(NC(=O)c3ccccc3)CC2)cc1 | -5.81% (inactive)
28 | CCc1c(C)nc2cc(C)[nH]n2c1=O | 1.02% (inactive)
29 | Cc1cccc(CS(=O)(=O)c2ncc(Cl)c(C(=O)Nc3ccc(F)cc3)n2)c1 | 54.3% (active)
30 | CC(=O)c1c(C)[nH]c(=S)c(C#N)c1-c1ccc(F)cc1 | 2.25% (inactive)
31 | COc1ccc(CC(=O)NC(C)c2ccc(Cl)c(Cl)c2)cc1S(=O)(=O)N1CCOCC1 (stereo not drawn) | 4.45% (inactive)
32 | C=CCn1c(=S)[nH]c2scc(-c3ccco3)c2c1=O | 4.26% (inactive)
33 | CCn1c(SCC(=O)Nc2nc(C)cs2)nnc1C(C)NC(=O)c1ccccc1 (stereo not drawn) | -3.46% (inactive)
34 | Fc1ccc(COc2ccc(-c3nnco3)cc2)cc1 | 1.45% (inactive)
35 | CCOc1ccc(S(=O)(=O)N(CC(=O)O)c2ccccc2)cc1 | -3.25% (inactive)
36 | CCc1nc(SCC(=O)NNC(=O)c2ccc(C)cc2)c2ccccc2n1 | 97.6% (active)
37 | COc1ccc(C)cc1NC(=O)CNCc1cccs1 | 0.34% (inactive)
38 | COc1ccc(-n2nnnc2SCc2nc(N)nc(N3CCOCC3)n2)cc1 | 2.17% (inactive)
39 | Cc1ccc(CSc2ccc(S(=O)(=O)N3CCCCC3)cn2)cc1 | 33.8% (active)
40 | CCc1nc2ccc(C(=O)NCCNC(C)=O)cn2c1N(CC)Cc1cccc(Br)c1 | 1.46% (inactive)
41 | C=CCn1c(SCC(=O)c2c(N)n(C)c(=O)n(C)c2=O)nc2sc(CC)cc2c1=O | 2.42% (inactive)
42 | COc1cc(-n2c(=S)[nH]c3ccc(C)cc3c2=O)c(Cl)cc1Cl | 41% (active)

Row | SMILES | inhibition
43 | CCN(CC)c1ccc(S(=O)(=O)N2CCOCC2)cc1NC(=O)CSc1cccc[n+]1[O-] | -5.4% (inactive)
44 | CN(C(=O)CSc1nc(C2CC2)nc2ccccc12)c1nc(-c2ccccc2)cs1 | -2.06% (inactive)
45 | Cc1c(Br)c([N+](=O)[O-])nn1C(C)C(=O)Nc1nccs1 (stereo not drawn) | -4.47% (inactive)
46 | O=C(COC(=O)c1ccccc1SCC(=O)NC1CCCCC1)NC1CCCCC1 | 52.2% (active)
47 | O=C(OCC(=O)N1CCCCC1)c1ccc(OC(F)(F)F)cc1 | 8.76% (inactive)
48 | O=C(NC(Nc1nc2ccc([N+](=O)[O-])cc2s1)(C(F)(F)F)C(F)(F)F)c1ccccc1 | 43.8% (active)
49 | CCN1CCN(C(=O)C2CCCN(S(=O)(=O)c3ccc(OC)c(OC)c3)C2)CC1 (stereo not drawn) | -1.58% (inactive)
50 | Cc1cccc(C(=O)C(O)(c2ccccc2)C2CCCCC2=O)c1 (stereo not drawn) | -5.23% (inactive)
51 | CSc1nnc(CNC(=O)c2ccccc2)n1-c1ccc(F)cc1 | 0.49% (inactive)
52 | O=c1[nH]c(=O)n(Cc2ccco2)c2c1C(C(F)(F)F)(C(F)(F)F)N=C(c1ccco1)N2 | -1.08% (inactive)
53 | COc1cc(C)c(C(C)C)cc1S(=O)(=O)n1ccnc1 | -1.35% (inactive)
54 | Cc1ccc(C)c(NC(=O)CCS(=O)(=O)c2ccccc2)c1 | 4.81% (inactive)
55 | CCN(CC)c1ccc(C(=O)NNC(=O)CCc2nc3ccccc3c(=O)[nH]2)cc1 | 1.99% (inactive)
56 | COC(=O)CSc1nc(C2CC2)nc2ccccc12 | 34% (active)
57 | CCNC(=O)Nc1ccc(S(=O)(=O)Nc2cnc(C)nc2C)cc1 | -5.43% (inactive)
58 | O=C(Nc1ccc(S(=O)(=O)N2CCOCC2)cc1)c1ccc2ncsc2c1 | 0.06% (inactive)
59 | COc1ccccc1CNC(=O)c1cc(-c2cc(F)ccc2OC)n[nH]1 | -1.69% (inactive)
60 | Cc1cc2oc3ccc(NCCC4CCCN4C)cc3c(=O)c2cc1C (stereo not drawn) | -13.5% (inactive)
61 | Cc1ccsc1C(=O)OCC(=O)Nc1cccc(F)c1 | 25.2% (active)
62 | CC1CC(=O)Nc2ccccc2N1C(=O)COc1ccc2cc(Br)ccc2c1 (stereo not drawn) | -0.09% (inactive)
63 | CC(C)c1ccc(S(=O)(=O)N2CCN(C(=O)CN3C(=O)NC(C)(c4ccccc4)C3=O)CC2)cc1 (stereo not drawn) | -0.25% (inactive)
